From PubChem
ALDH1A1 block = blocks purified human ALDH1A1 activity; actives 7.3% (n = 220,000); Purified ALDH1A1, NADH fluorescence, propionaldehyde substrate; Potency, µM (series often up to 75.3 µM), usual class: inhibitors; active means well fitted inhibition curve with a large enough effect, not every such curve was filed as active; inconclusive means small, poorly fitted or top-dose-only effect, or another doubt; inactive means no such curve, though single readings can be large or run the other way
HPGD inh = blocks human HPGD enzyme activity; P15428; purified HPGD, NADH fluorescence kinetic, PGE2 substrate; actives 4.3% (n = 150,000); Potency, µM, actives largely listed as inhibitors; active means well fitted inhibition curve with a large enough effect, not every such curve was filed as active; inconclusive means small, poorly fitted or top-dose-only effect, or another doubt; inactive means no such curve, though single readings can be large or run the other way
Target sequence (P15428 whole entry, looked up): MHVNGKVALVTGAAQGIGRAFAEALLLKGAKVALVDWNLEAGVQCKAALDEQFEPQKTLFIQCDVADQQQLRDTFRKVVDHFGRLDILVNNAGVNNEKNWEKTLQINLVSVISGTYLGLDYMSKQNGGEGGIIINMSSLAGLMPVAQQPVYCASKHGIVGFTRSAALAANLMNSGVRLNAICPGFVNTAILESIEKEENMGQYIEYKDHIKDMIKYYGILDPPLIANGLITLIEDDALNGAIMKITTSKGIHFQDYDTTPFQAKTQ
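NADH formation kinetics: reaction with 30 uM PGE2 and 1 mM NAD+ (final), 20 nM enzyme, Tris-HCl pH 8 with Tween 20, after 15 min compound preincubation at room temperature. Fluorescence change, last versus first of five reads.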
IMPase cell inh = cell-permeable inhibitors of inositol monophosphatase (IMPase); P97697; CHO-M1 cells, IP1 accumulation, HTRF TR-FRET ratio; inhibition (IP1 accumulation), % at 46.1 µM; 120,000 tested, under 10 active; AID 901; active means well fitted curve in the direction sought with a large enough effect in the signal ratio, not every such curve was filed as active; inconclusive means small, poorly fitted or top-dose-only effect, or a change in a side signal; inactive means no such curve, though single readings can be large or run the other way; the % refers to the signal ratio;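 further: cells stimulated with carbachol in lithium chloride buffer; higher means more IMPase inhibition seen as more IP1 and lower FRET ratio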
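Measured: the HTRF emission ratio (665/620 nm) plus the 620 nm donor channel, each fitted to the Hill equation to give AC50. Cells were CHO-M1 given compounds up to 46 uM and a 30 min carbachol stimulation at 37C.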
PNC assembly inh = perinucleolar compartment assembly inhibition | AID 2417 | PC3M PTB-GFP, PNC prevalence imaging, 16 h; active compounds read low | actives 3.1% (n = 140,000) | activity change (PNC), negative = inhibition, % at 10 µM;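 active means readout at or below -70, meaning at least 70% loss of cells showing the perinucleolar compartment, a nuclear body marking cancer cells; inconclusive means readout between -30 and a set limit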
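Compounds are pinned in duplicate onto adhered PC3M cells stably expressing GFP-tagged PTB and incubated 16 h at 37 C. Cells are then fixed, nuclei stained with Hoechst, and PNC-positive cells counted.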
IMPase Li inh = membrane-permeable IMPase blocker, potentiated with lithium | actives 0.35% (n = 210,000) | Potency, µM (top dose mostly 59.4 µM), usual class: inhibitors | CHO-M1 cells, IP1 TR-FRET (IP-One), carbachol + lithium;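 further: IP1 builds up when IMPase is blocked and the TR-FRET signal falls; nearly all actives have a fitted effect of over 50% in size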
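CHO cells stably expressing M1 receptor (2000/well, cultured 16–30 h) treated 30 min at 37C with compound plus low lithium. Cytosolic IP1 by TR-FRET (665/620 ratio and 620 channel) after 10 min lysis; AC50 by Hill fit.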
NPSR antagonist = blocks cAMP signaling of the human neuropeptide S receptor | actives 1% (n = 220,000) | Potency, µM (titrated, usually from 38.3 µM), most hits filed as inhibitors | CHO-NPSR cells, cAMP TR-FRET, antagonist mode | Q6W5P4; further: nearly all actives have a fitted effect of over 50% in size
Target sequence (Q6W5P4 whole entry, looked up): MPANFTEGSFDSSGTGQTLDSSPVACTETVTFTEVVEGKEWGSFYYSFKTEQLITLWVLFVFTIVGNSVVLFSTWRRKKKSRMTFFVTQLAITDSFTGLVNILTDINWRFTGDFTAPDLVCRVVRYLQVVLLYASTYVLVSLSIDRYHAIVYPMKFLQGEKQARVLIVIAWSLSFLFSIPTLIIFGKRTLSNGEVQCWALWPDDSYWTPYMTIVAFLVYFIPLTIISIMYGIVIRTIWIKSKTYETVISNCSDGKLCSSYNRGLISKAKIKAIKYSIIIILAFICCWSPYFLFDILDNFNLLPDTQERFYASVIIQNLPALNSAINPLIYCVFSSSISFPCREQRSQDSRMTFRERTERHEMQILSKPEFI
A number is an active result; - = inactive; ? = inconclusive; . = not tested or not shown. In the library only some 11% were active in any assay of this set; here they are far more common. Unless noted, the call rests on the fitted dose curve; in most records, active means well fitted curve in the direction sought with a large enough effect; inconclusive means small, poorly fitted or top-dose-only effect, or another doubt; inactive means no such curve, though single readings can be large; an effect the other way counts as inactive or inconclusive.

SMILES | ALDH1A1 block | HPGD inh | IMPase cell inh | PNC assembly inh | IMPase Li inh | NPSR antagonist
CCOC(=O)N1CCN(c2ccc([N+](=O)[O-])cc2)CC1 | ? | - | . | ? | - | -
Clc1cccc(/C(Cc2nc3ccccc3[nH]2)=N\Nc2ccccc2)c1 | ? | - | - | ? | - | -
CCCC(C(=O)NCC1CCCO1)N(Cc1ccco1)C(=O)CNS(=O)(=O)c1ccccc1 (configuration not stated) | 11µM | - | - | - | - | -
Cc1ccc(-c2nc(NCc3cccnc3)c3ccccc3n2)cc1 | - | - | . | - | - | -
CS(=O)(=O)N1CCN(C(=O)c2cc(-c3cccnc3)nc3ccc(Br)cc23)CC1 | - | . | . | . | - | -
Cc1ccc(S(=O)(=O)NCc2ccc(C(=O)N3CCN(c4ccccn4)CC3)cc2)cc1 | - | - | - | ? | - | -
Cc1cc(N2CCN(C/C=C/c3ccccc3)CC2)n2ncnc2n1 | - | 28µM | - | - | - | -
O=S(=O)(c1ccccc1)N1CCN(c2nc3ccccc3s2)CC1 | - | - | - | ? | 11.2µM | -
CCCOC(=S)Nc1ccccc1 | - | 22µM | - | - | - | -
O=C(O)c1ccc2oc(SCC(=O)N3CCCCC3)nc2c1 | - | 8.91µM | - | - | - | -
c1ccc(Cn2c(SCCN3CCOCC3)nnc2-c2cccnc2)cc1 | ? | - | - | ? | - | -
Clc1ccc(-n2ncc3c(N4CCCC4)ncnc32)cc1 | ? | ? | . | - | - | -
O=C(CCl)N=c1sccn1Cc1ccc(Cl)cc1Cl | 28µM | . | . | . | - | -
COc1ccc(CCn2c(C)cc(C(=O)CCl)c2C)cc1OC | 0.112µM | . | . | . | - | -
CC(C)OC(=O)C(CC(=O)O)NCc1ccccc1 (configuration not stated) | ? | - | - | - | - | -
CC1=C(C(=O)OCc2ccccc2)C(c2ccccc2)NC(=O)N1CCCCCC(=O)O (configuration not stated) | - | - | . | -80 | - | -
C=CCn1c(SCCC(=O)O)nnc1-c1cccs1 | - | - | - | - | - | -
CCOC(=O)C1=C(NC(=S)NC(=O)c2ccccc2)c2ccccc2CC1(C)CC (configuration not stated) | 13µM | - | . | ? | - | -
CC(C)c1ccc(C(O)Cc2nc3ccccc3n2C)cc1 (configuration not stated) | . | . | . | . | . | -
CCOC(=O)c1c(C)[nH]c(C)c1C(=O)CSc1nc2ccccc2n1CCC#N | ? | - | - | - | - | -
CC(N=Cc1cccc(O)c1O)c1ccccc1 (configuration not stated) | ? | 2.8µM | - | - | - | -
O=C(CCCSc1nc2ccccc2s1)NCc1ccco1 | ? | ? | - | - | - | -
CCNC(=O)CC1C(=O)N(c2cccc(OC)c2)C(=O)N1CCOC (configuration not stated) | - | - | - | - | - | -
CC1=Nc2cc(C(=O)N3CCCCC3)ccc2Sc2ccc(C)cc21 | . | . | - | . | . | .
COc1ccccc1-c1nnc2sc(-c3cnccn3)nn12 | ? | 25µM | - | - | - | -
SMILES | ALDH1A1 block | HPGD inh | IMPase cell inh | PNC assembly inh | IMPase Li inh | NPSR antagonist
CN(C)S(=O)(=O)c1ccc(C(=O)NCCOc2ccc(F)cc2)cc1 | ? | - | - | - | - | -
COc1cccc(C2Nc3c(F)cc(Br)cc3C3C=CCC32)c1OC (configuration not stated) | - | - | . | - | - | -
Cn1c(CCNC(=O)c2ccco2)nc2cc(NS(=O)(=O)c3ccccc3)ccc21 | 20µM | - | - | - | - | -
CC(=O)OCC1=C(C(=O)O)N2C(=O)C(NC(=O)Cc3cccs3)C2SC1 (configuration not stated) | - | 20µM | . | . | - | .
Cc1ccc(F)c(NC=C2C(=O)OC(C)(C)OC2=O)c1 | 10µM | - | - | - | - | -
CCOc1ccc(N(CC(=O)Nc2ccc(OC)cc2)S(=O)(=O)c2c(C)noc2C)cc1 | - | - | - | - | - | -
O=C(Nc1ccc(F)cc1)c1ccc(COc2ccccc2)cc1 | - | - | . | ? | 12.6µM | -
Cc1cc(C(=O)COC(=O)C(C)NC(N)=O)c(C)n1Cc1ccco1 (configuration not stated) | - | . | . | . | - | -
O=C1C2C3C=CC(C3=C3CCCCC3)C2C(=O)N1Cc1ccccc1 (configuration not stated) | 6.31µM | - | - | - | - | ?
CCCn1c(SCC(=O)Nc2ccc(C(=O)Nc3ccccc3OC)cc2)n[nH]c1=O | - | . | . | . | - | -
CCN(C(=O)CSc1nc2nc(C)cc(C)n2n1)c1ccccc1 | ? | 14µM | - | - | - | -
COC(=O)c1cc(NC(=O)c2ccc(Cn3cc(Cl)cn3)o2)cc(C(=O)OC)c1 | - | 1.26µM | - | - | - | -
COc1ccccc1N(C1=NCCCS1)S(=O)(=O)c1ccc(C(C)(C)C)cc1 | 0.22µM | . | . | . | - | ?
CN(C)c1ccc(C(CNC(=O)c2ccccc2Br)c2c[nH]c3ccccc23)cc1 (configuration not stated) | 7.9µM | - | . | - | - | -
NS(=O)(=O)c1ccc(NC(=S)Nc2ccn(Cc3cccc4ccccc34)n2)cc1 | 13µM | . | . | . | - | -
O=C(Nc1cc(S(=O)(=O)N2CCOCC2)ccc1N1CCCC1)c1ccc2c(c1)S(=O)(=O)c1ccccc1C2=O | 2.24µM | . | . | . | - | -
N#Cc1c(-c2ccccc2)[nH]c(=S)[nH]c1=O | - | - | - | ? | - | -
O=C(Nc1ccccn1)c1cc(-c2cccnc2)nc2ccc(Br)cc12 | - | - | ? | - | 11µM | ?
O=C(Nc1nc2cc(Cl)ccc2s1)C1CCCN(S(=O)(=O)c2cccc3cccnc23)C1 (configuration not stated) | - | - | - | ? | - | -
O=C(Nc1ccc(-n2nncc2-c2ccco2)cc1)c1cccc(F)c1 | ? | 13µM | - | - | - | -
COCc1cc(C)n(CC(=O)Nc2cccc(C)c2)c(=O)c1C#N | - | . | . | . | - | -
Cn1cccc1Cc1nnc(SCC(=O)Nc2ccc3c(c2)OCO3)n1CCc1ccccc1 | ? | - | - | ? | - | -
O=C(CCS(=O)(=O)c1cccc2nsnc12)N1CCN(Cc2ccc3c(c2)OCO3)CC1 | ? | - | - | - | - | -
O=C(NCCc1csc(-c2cccnc2)n1)c1ccc(Br)o1 | 22µM | ? | - | - | - | -
COc1cc(NS(=O)(=O)c2ccc(NC(=S)NC(=O)c3sc4ccccc4c3Cl)cc2)ncn1 | 22µM | - | ? | ? | - | -
O=C(COC(=O)CCC(=O)c1ccc(Cl)cc1)NCc1ccco1 | ? | . | . | . | - | -
O=C(CCc1ccccc1)NNC(=S)NC(=O)c1ccc(Cl)cc1 | 11µM | - | - | ? | - | -
